Most compounds without a hit are left out; they make up all but 0.38% or so of the library.
HRas wt GTP: modulators of GTP binding to human HRas wildtype. GTP binding activity, % at 10 µM. P01112. AID 759. GST-Ras wt beads, Bodipy-FL-GTP binding, flow cytometry; actives lie on both sides. hit rate 0.14% among 190,000;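 active = GTP binding activity at least 20% away from the 100% baseline, either lowered as inhibitor or raised as activator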;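 note: 0% = unlabeled GTP competition control and 100% = no-compound control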
Target sequence (P01112 whole entry, looked up): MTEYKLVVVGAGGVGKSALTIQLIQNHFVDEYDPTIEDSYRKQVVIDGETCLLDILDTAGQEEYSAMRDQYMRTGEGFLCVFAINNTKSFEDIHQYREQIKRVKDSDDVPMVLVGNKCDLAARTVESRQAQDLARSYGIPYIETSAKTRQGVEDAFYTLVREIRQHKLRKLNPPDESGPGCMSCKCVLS
Rac1 act GTP bind: human Rac1 activated mutant GTP binding change; P63000; GST-Rac1 activated beads, fluorescent GTP binding, flow cytometry; actives lie on both sides; 100% means binding = to untreated wells; percent activity (GTP binding), % at 10 µM; hit rate 0.11% among 190,000; AID 764;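 active = GTP binding at least 20 percentage points away from the 100% baseline, in either direction, so actives lie on both sides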
Rab7 wt GTP bind: alters GTP binding to wildtype dog Rab7; AID 758; GTP binding activity (percent of control), % at 10 µM; GST-Rab7 beads, fluorescent GTP binding, flow cytometry; actives lie on both sides; untreated = 100%, excess cold GTP = 0%; hit rate 0.055% among 190,000;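 active = fluorescent GTP binding to Rab7 beads changed by at least 20 points from the 100% baseline, either direction, mostly lower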;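 note: median green fluorescence of bound Bodipy-FL-GTP per Rab7 bead population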
Rab2 wt GTP: changes GTP binding to wildtype dog Rab2A, up or down. P61105. GST-Rab2 wt beads, Bodipy-GTP binding, flow cytometry. GTP binding activity, % at 10 µM. hit rate 0.19% among 190,000. AID 760;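 active = GTP binding activity at least 20 points away from 100%, either lowered or raised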;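 note: 0% = beads with excess unlabeled GTP and 100% = no-compound control corrected for plate trend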
Rac1 wt GTP bind: human Rac1 wildtype GTP binding, inhibitors and activators; AID 757; P63000; GTP binding activity (% of control), % at 10 µM; hit rate 0.27% among 190,000; GST-Rac1 beads, fluorescent GTP binding, flow cytometry; actives lie on both sides; 0 = cold GTP competed, 100 = untreated;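 active = GTP binding activity at least 20 points away from the 100% control level, either lower or higher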
Cdc42 wt GTP: human Cdc42 wildtype GTP binding change, either direction; GST-Cdc42 beads, Bodipy-GTP binding, flow cytometry; actives lie on both sides; percent activity (GTP binding), % at 10 µM; hit rate 0.2% among 190,000;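 active = percent activity GTP binding at least 20 points away from the 100% baseline, either down as inhibitor or up as activator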;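 note: median bead fluorescence of bound Bodipy-FL-GTP at 100 nM; 0% = excess unlabeled GTP control and 100% = no compound control; below 100% means less GTP binding so inhibitor and above means activator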
Target sequence (P60953 whole entry, looked up): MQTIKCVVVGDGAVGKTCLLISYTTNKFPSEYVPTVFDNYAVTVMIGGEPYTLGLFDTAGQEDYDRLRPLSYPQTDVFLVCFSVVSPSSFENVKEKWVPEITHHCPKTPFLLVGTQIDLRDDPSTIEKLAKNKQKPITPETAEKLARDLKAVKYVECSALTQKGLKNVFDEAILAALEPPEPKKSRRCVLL
* hit, by the source's call; ? = inconclusive; [ ] = dose if it differs, or a comment.

SMILES	HRas wt GTP	Rac1 act GTP bind	Rab7 wt GTP bind	Rab2 wt GTP	Rac1 wt GTP bind	Cdc42 wt GTP
COc1ccc(CCn2c(C)nc3c(c(=O)c4ccccc4n3C)c2=O)cc1	98.0	99.0	99.0	96.0	96.0	103.0
COc1ccc(-c2nnc(CSc3nc4ccccc4c(=O)n3C)o2)cc1OC	107.0	104.0	106.0	106.0	120.0*[activator]	104.0
O=C(NC1CCCC1)c1cccc(Oc2ccccc2)c1	99.0	95.0	108.0	102.0	100.0	99.0
O=C(NC1CCCC1)C1C2C=CC(C2)C1C(=O)N1CCOCC1 (stereo not drawn)	98.0	98.0	103.0	99.0	98.0	101.0
NS(=O)(=O)c1ccc(N/N=C/c2ccccc2Br)cc1	95.0	94.0	104.0	97.0	94.0	92.0
Cc1cc(NS(=O)(=O)c2ccc(Nc3nc(-c4sc(N)nc4C)cs3)cc2)no1	78.0*	89.0	89.0	75.0*	86.0	80.0
CC(C)c1nc2sc3c(=O)[nH]c(=S)[nH]c3c2c2c1CCC2	97.0	96.0	101.0	93.0	98.0	100.0
O=C(NCc1ccco1)c1cnn2c(C(F)F)cc(-c3ccccc3)nc12	98.0	96.0	99.0	98.0	99.0	97.0
O=C(O)CCCCCCCCCC(=O)c1cccs1	98.0	96.0	94.0	98.0	94.0	97.0
COc1ccc(C(=O)OCC(=O)Nc2nc3c(F)c(F)c(F)cc3s2)cc1OC	97.0	93.0	102.0	98.0	98.0	97.0
COC(=O)C1=C(C)NC(=O)/C1=C\c1cc(C)n(-c2ccccc2C)c1C	101.0	99.0	102.0	100.0	102.0	102.0
COc1ccc(CN(C(=O)c2ccc(-c3ccccc3)[nH]2)C(C(=O)NCC2CCCO2)c2ccc(C)o2)cc1 (stereo not drawn)	102.0	100.0	106.0	101.0	106.0	101.0
CCOC(=O)c1ccccc1NC(=O)Cn1c(-c2nonc2N)nc2ccccc21	100.0	98.0	104.0	100.0	103.0	99.0
Cc1cc(N2CCC(C)CC2)nc(NCc2ccccc2)n1	100.0	97.0	99.0	100.0	104.0	101.0
O=C(CCc1nnc(C2(c3ccc(Cl)cc3)CCC2)o1)NCCCn1cccn1	96.0	95.0	99.0	99.0	98.0	96.0
O=C(OCc1ccccc1)c1cccnc1Cl	98.0	93.0	106.0	99.0	96.0	94.0
O=C(O)c1ccccc1C(=O)OCc1ccccc1	136.0*[activator]	?	?	134.0*[activator]	160.0*[activator]	115.0
COC(=O)CCC/C=C1\SC[C@@H](NC(=O)c2ccccc2)C1NC(C)=O (stereo partly drawn)	96.0	95.0	97.0	96.0	100.0	99.0
COC(=O)c1c(N2C(=O)[C@H]3[C@@H](C2=O)[C@]2(C(=O)Nc4c(C)cc(C)cc42)N2CCC[C@@H]32)sc(C)c1C	120.0*[activator]	107.0	121.0*[activator]	126.0*[activator]	115.0	111.0
CN(C)C(=O)c1nc2ccc(Cl)cn2c1CNCc1ccccc1OC(F)(F)F	98.0	96.0	95.0	97.0	96.0	98.0
CCn1nc(C(=O)OCC(=O)c2cc(C)n(Cc3cccs3)c2C)c2ccccc2c1=O	83.0	74.0*	82.0	76.0*	78.0*	77.0*
COc1ccc(N)cc1-n1cnnn1	99.0	95.0	105.0	100.0	95.0	96.0
O=C(NNc1nc2c(F)cccc2s1)c1cc(=O)c2ccccc2o1	86.0	76.0*	100.0	83.0	84.0	81.0
CC1(C)Cc2c(sc3c2C2=NCCN2C=N3)CS1	106.0	104.0	104.0	107.0	123.0*[activator]	113.0
COc1cc(/C=N/NC(=O)CCN2CCN(c3ccccc3)CC2)cc(OC)c1OC	86.0	90.0	94.0	80.0	79.0*	87.0
SMILES	HRas wt GTP	Rac1 act GTP bind	Rab7 wt GTP bind	Rab2 wt GTP	Rac1 wt GTP bind	Cdc42 wt GTP
COc1ccc2c(C)cc3nncn3c2c1	81.0	87.0	88.0	89.0	79.0*	89.0
CC(=O)Oc1ccccc1C1C[C@]2(C)CC(=O)NC2N1C(C)=O (stereo partly drawn)	95.0	94.0	107.0	99.0	96.0	97.0
CCOC(=O)c1c(CSc2ccccc2)n(C)c2cc(Br)c(OCC(O)CNC(CO)(CO)CO)cc12 (stereo not drawn)	113.0	113.0	104.0	107.0	120.0*[activator]	113.0
Cn1nnc(NC(=S)NC(=O)c2ccc(-c3ccc(Br)cc3)o2)n1	87.0	87.0	96.0	86.0	76.0*	81.0
COc1cccc(C(=O)CN(C(=O)c2ccc(Cl)cc2Cl)N2C(=O)c3ccccc3C2=O)c1	102.0	102.0	98.0	99.0	103.0	101.0
CN(/N=C/c1ccco1)C1=NS(=O)(=O)c2ccccc21	76.0*	80.0	85.0	73.0*	64.0*	71.0*
CCOc1ccc2nc(SCc3ccc(CC(=O)O)cc3)c(C#N)cc2c1	84.0	76.0*	88.0	74.0*	82.0	71.0*
Cc1cc(NS(=O)(=O)c2ccc(Nc3nc(-c4ccc(C)c(C)c4)cs3)cc2)no1	100.0	96.0	100.0	98.0	100.0	99.0
Cc1csc(=Nc2ccccc2)n1Cc1ccco1	98.0	92.0	104.0	100.0	100.0	97.0
COCCNc1nc(=S)[nH]c2cc(OC)c(OC)cc12	71.0*	83.0	79.0*	69.0*	71.0*	68.0*
CCCCOC(=O)CSC(=S)N(C)Cc1cccs1	103.0	101.0	100.0	104.0	100.0	102.0
O=C(COc1ccccc1)N/N=C/c1ccc2c(c1)OCO2	88.0	87.0	93.0	86.0	91.0	89.0
CCCn1c(SCC(=O)Nc2cc(S(=O)(=O)N3CCOCC3)ccc2OC)n[nH]c1=O	99.0	98.0	100.0	98.0	99.0	96.0
O=C(CSc1ccc2nnc(-c3cccc(F)c3)n2n1)N1CCCc2ccccc21	87.0	89.0	95.0	89.0	79.0*	88.0
Cc1ccc(O)c(C(CC(=O)NC2CCCCC2)c2ccccc2)c1 (stereo not drawn)	100.0	97.0	103.0	100.0	102.0	99.0
O=C(CN1CCN(CCOCCO)CC1)N1c2ccccc2Sc2ccc(Cl)cc21	103.0	103.0	102.0	102.0	120.0*[activator]	112.0
COc1ccc(C(=O)Nc2cc(Cl)ccc2C(=O)O)cc1	83.0	77.0*	85.0	83.0	81.0	78.0*
Cc1ccc(N2CCN(C(=O)c3cc(C(=O)c4ccccc4C)c[nH]3)CC2)c(C)c1	96.0	94.0	99.0	96.0	100.0	92.0
CCOC(=O)c1cc([N+](=O)[O-])c([N+](=O)[O-])cc1NC(C)=O	93.0	80.0	91.0	91.0	96.0	78.0*
Cc1ccc2nc(CSc3nc(C)cc(C)c3C#N)[nH]c2c1	107.0	105.0	102.0	101.0	122.0*[activator]	114.0
O=C(CCCCCNc1nc(=S)[nH]c2ccccc12)N1CCN(c2ccccn2)CC1	91.0	98.0	94.0	91.0	91.0	91.0
